PubChem BioAssay (NCI)
This is part of a sample that, as a whole, favours compounds with a hit. Of some 79,000 tested, about 15% had one in any assay. Unmarked numbers belong to inactive results. The source made the active and inactive calls. Rule as the data show it: active = growth inhibition above about 70%; inactive = the rest.

What was measured:
[1] = NCI Yeast Anticancer Drug Screen. Data for the rad50 strain (AID 155);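 also: 0% = growth of vehicle-only cultures of the same strain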; details: S. cerevisiae rad50 strain growth inhibition; at 50.0 µM; active compounds read high
Outline: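 Relative growth inhibition (compound vs vehicle) was measured in yeast with a defined repair-gene alteration.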

[2] = NCI Yeast Anticancer Drug Screen. Data for the mec2-1 strain (AID 157); details: S. cerevisiae mec2-1 strain, at 50.0 µM, active compounds read high
Outline: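 Test agents were screened against the mec2-1 yeast strain, with defined DNA repair or cell cycle alteration. Growth was scored as inhibition against vehicle-only controls.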

[3] = NCI Yeast Anticancer Drug Screen. Data for the sgs1 mgt1 strain (AID 161);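 also: 0% = growth of cultures given vehicle only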; details: S. cerevisiae sgs1 mgt1 strain, at 50.0 µM, active compounds read high
Outline: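 Mutant yeast exposed to compound; growth scored against vehicle-only wells.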

[4] = NCI Yeast Anticancer Drug Screen. Data for the cln2 rad14 strain (AID 165);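 also: 0% = growth equal to vehicle treated cultures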; details: S. cerevisiae cln2 rad14 strain, at 50.0 µM, active compounds read high
Outline: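 Growth of compound-exposed yeast (cln2 rad14 genotype) measured and expressed as inhibition relative to vehicle.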

[5] = NCI Yeast Anticancer Drug Screen. Data for the bub3 strain (AID 167); details: S. cerevisiae bub3 mutant strain, at 50.0 µM, active compounds read high
Outline: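 Screening used yeast with an engineered genetic alteration affecting cell cycle control. Compound-exposed cultures were compared with vehicle cultures, and reduced growth was taken as inhibition.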

[6] = NCI Yeast Anticancer Drug Screen. Data for the mlh1 rad18 strain (AID 175); details: S. cerevisiae mlh1 rad18 strain growth inhibition; at 50.0 µM; active compounds read high
Outline: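 In this whole-cell yeast screen, a strain with altered DNA damage repair is challenged with compound, and its growth is measured against matched vehicle-treated controls.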

| Structure (SMILES) | growth inhibition [1] | growth inhibition [2] | growth inhibition [3] | growth inhibition [4] | growth inhibition [5] | growth inhibition [6] |
| --- | --- | --- | --- | --- | --- | --- |
| CC1=N/C(=C/c2ccc3c(c2)OCO3)C(=O)O1 | 5.05% | 6.1% | 6.05% | -24.9% | -4.6% | 14% |
| CCOC(=O)Oc1ccc(C(=O)Oc2cc(Cl)c(Cl)cc2Cl)cc1OC | 3.9% | 4.7% | 3.25% | 18% | -13.9% | 7% |
| CCC(C)(O)C(C)(O)CC (configuration not stated) | -6.55% | -13.8% | 15.4% | 17.6% | -13.8% | -8.8% |
| COc1ccc(CC#N)c(OCc2ccccc2)c1 | 2.35% | 8.3% | -10.2% | 3.55% | 1.8% | -17.5% |
| COc1ccc2c(c1)OC(=O)C(S(=O)(=O)c1ccccc1)C2 (configuration not stated) | 6.25% | 14.6% | 6.65% | -3.55% | 1.2% | 7.55% |
| OC(CBr)CBr | 1.8% | -7.45% | 0.4% | -42.8% | -3.05% | 9.9% |
| CCO/C([O-])=C(\C=N\S(=O)(=O)c1ccc(C)cc1)[n+]1ccccc1 | 8.8% | 13.8% | 5.1% | -20.2% | -3.85% | 2.65% |
| C=C1CC(C)(Cn2c(N)nc3nc[nH]c3c2=O)OC1=O (configuration not stated) | 11.7% | 5.95% | 11.1% | 12.9% | 14.1% | 4.8% |
| CC/C(=N/N(C)C)C(=O)OC(C)(C)C | -42.9% | -24.6% | -15.8% | -44.6% | 1.35% | -4.2% |
| C[N+]1(C)CCCC(c2ccccc2)(c2ccccc2)C(O)C1 (configuration not stated) | 10.8% | 7.15% | 11.2% | 23.4% | -2.65% | 11.9% |
| CCCCCOc1ccc(C2=C(c3ccccc3)C(=O)C(c3ccccc3)=C2c2ccccc2)cc1 | 40.4% | 12.3% | 33.5% | 26.9% | -3.15% | 23.4% |
| CN(C)C(=S)N(C(=S)N(C)C)c1ccc(Cl)cc1 | -7.9% | -11.8% | -7.15% | -4.1% | 3.1% | -17.8% |
| CCc1ccc(NC(=O)c2ccc(C(=O)Nc3ccc(CC)cc3)cc2)cc1 | 3.2% | 6.6% | 8.4% | 14.1% | 13.4% | 5.1% |
| CCN(CC)CN(CC)CC | 13.7% | -9.2% | 7.6% | 21.4% | 10.9% | 9.25% |
| COc1cccc(/C(C#N)=C\O)c1 | -17.2% | -36.9% | -29.9% | 3.2% | -42.9% | -8.8% |
| CC(C)N(C(=O)C12C3C4C5(C(=O)O)C(C1C35I)C42C(=O)O)C(C)C (configuration not stated) | -5.25% | 11.1% | -13.3% | 13.7% | -10.4% | -4.1% |
| CC(=O)OC(C(=O)N(c1ccccc1)c1ccccc1)c1ccccc1 (configuration not stated) | 3.5% | 27.4% | 10.9% | 18.2% | 7.35% | 16.1% |
| COC(=O)Cc1c(C(C)=O)[nH]c2ccccc12 | 19.5% | 9.2% | 4.35% | 20.6% | 4.25% | 13.1% |
| Nc1nc(NCCCc2ccccc2)c(N)c(=O)[nH]1 | 5.1% | 16.9% | 6.55% | -3.1% | 31.6% | 7.6% |
| COC(=O)CC(C(C(=O)OC)C(=O)OC)N1C(=O)OC(c2ccccc2)C1c1ccccc1 (configuration not stated) | 7.75% | -10.5% | -2.95% | 9.4% | -18% | 3.4% |
| O=C(OCC1CCCO1)c1ccc(Cl)cc1 (configuration not stated) | 13.7% | -4.4% | 24.9% | 34.1% | 8% | 7.2% |

| Structure (SMILES) | growth inhibition [1] | growth inhibition [2] | growth inhibition [3] | growth inhibition [4] | growth inhibition [5] | growth inhibition [6] |
| --- | --- | --- | --- | --- | --- | --- |
| OCn1c2ccccc2c2ccccc21 | 19.8% | 0.55% | 33.7% | 20.8% | 35.9% | 19.8% |
| O=Cc1c(O)ccc2ccc3ccccc3c12 | 16.1% | 7.25% | 10.1% | -32.7% | -7.7% | 16.4% |
| NC(Cc1ccc(O)c(O)c1)C(=O)OCc1ccccc1 (configuration not stated) | 67.6% | 60.7% | 68.8% | 58.4% | 38.5% | 65.8% |
| N#Cc1c(F)c(F)c(Oc2c(F)c(F)c(F)c(F)c2F)c(F)c1Oc1c(F)c(F)c(F)c(F)c1F | -1.1% | 11% | -11.8% | 9% | -0.3% | 5.8% |
| OCCCCC(c1ccc(O)cc1)c1ccc(O)cc1 | 17% | -52.3% | 8.8% | 25.1% | -18.9% | -14.7% |
| CC(=O)c1ccc(O)c(C=O)c1O | 11.7% | 9.3% | 27.1% | 2.65% | -2.9% | 31.9% |
| Cc1ccccc1OCC1COCN(C(C)(C)C)CO1 (configuration not stated) | -13.5% | -2.2% | 4.95% | 7.8% | -20.9% | 19.6% |
| CCS(=O)(=O)N(CC(=O)O)Cc1ccccc1 | -4.95% | 7.3% | -13.4% | 0.95% | 6.8% | 0.65% |
| O=c1c2c(c(=O)c(=O)c1=O)Nc1ccccc1N2 | 22.2% | -6.15% | 11.6% | 34.7% | 10.2% | 15.7% |
| O=C(O)C1CC=CCC1c1c2ccc(=O)cc-2oc2cc(O)ccc12 (configuration not stated) | 48.5% | 27.8% | 15.8% | -5.25% | 32.9% | 13.6% |
| O=C(Cn1c(=O)oc2ccc(C(=O)c3ccc(F)cc3)cc21)c1ccccc1 | -21.4% | -24.5% | -6.25% | -27.9% | -0.2% | -26.9% |
| C/C=C/CS(=O)(=O)Cc1ccccc1 | 1.85% | -11.8% | -5.95% | -3.95% | -4.3% | -14.9% |
| Clc1ccc(-c2ncc(-c3ccccc3)o2)c(Cl)c1 | 9.35% | -3.4% | 5.65% | -39.9% | 9.2% | 23.2% |
| CCOc1ncc(C(O)c2ccco2)c(OCC)n1 (configuration not stated) | -0.85% | 5.85% | 5.7% | -47.8% | 3.15% | -8% |
| O=C(O)c1ccc(N2C(=O)c3ccccc3C2=O)cc1 | -19.1% | 4.8% | 1.95% | -10.1% | -18.3% | 41.9% |
| CCOC(CN(C(C)C)C(C)C)OCC | -16.4% | -16.8% | 8% | 13.8% | -16.6% | 14.9% |
| c1ccc(P(=Nc2cccc(N=P(c3ccccc3)(c3ccccc3)c3ccccc3)c2)(c2ccccc2)c2ccccc2)cc1 | 0.95% | 6.9% | 28.2% | -2.6% | 0.05% | 6.6% |
| COc1ccc(C2CCCCCC2OS(=O)(=O)c2ccc(C)cc2)c(OC)c1OC (configuration not stated) | 1.75% | -4.55% | -7.15% | -14.8% | 8.45% | -9% |
| O=C(NCCc1ccccc1)c1ccc2ccccc2n1 | 65.3% | 53.3% | 63.7% | 52.1% | 87.5% (active) | 84.5% (active) |
| CC(C)NC1(N(C)C)N=C(N(C)C)N=C(N(C)C)O1 (configuration not stated) | -3.65% | -2.7% | 2.75% | 27% | 9.5% | -1.25% |
| COc1cccc(C2OC(N)=C(O)C2=O)c1 (configuration not stated) | -10.8% | 1.9% | 3.6% | -11.2% | 2.45% | 22.2% |
